Screens as filed in PubChem.
p53ts 39C kill: kills p53ts cells at the nonpermissive temperature; H1299-p53A138V viability at 39C, ATP luminescence, 24 h; Potency, µM (titrated, usually from 46.1 µM), usual class: cytotoxic; 130,000 tested, 1.5% active; AID 902; also: nearly all actives have a fitted effect of over 55% in size
p53ts 32C tox: kills p53ts cells at the permissive temperature. Potency, µM (series often up to 46.1 µM), most hits filed as cytotoxic. 130,000 tested, 0.93% active. H1299-p53A138V at 32C, ATP luminescence viability, 24 h; also: nearly all actives have a fitted effect of over 55% in size
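Viability by ATPlite luminescence after 24 h compound treatment (up to 46 uM) at the permissive 32C. Cells are H1299 carrying p53 A138V. Scale runs from DMSO basal to 100 uM tamoxifen as full kill; AC50 from Hill fits.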
Peg3 imprint: genomic imprint erasure induction; mouse ES Peg3-LacZ reporter, beta-gal luminescence, 40 h; Potency, µM (series often up to 60.7 µM), usual class: activators; 110,000 tested, 0.02% active; AID 1948
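Gelatin-coated wells received 300 freshly trypsinized female ES cells with a Peg3LacZ-Neo reporter on the maternal allele, then incubated 40 hours at 37C. BetaGlo was added for 5 minutes at room temperature before a single luminescence read.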
IkB sig inh: suppresses IkB signaling in ABC-DLBCL reporter cells; ABC-DLBCL IkBa-CBG/CBR dual luciferase ratio, 4 h; response scale: scaled: untreated 0%, proteasome inhibitor 100%; Potency, µM (highest dose often 57.1 µM); 110,000 tested, 0.04% active; AID 445; active = well fitted curve in the direction sought with a large enough effect in the signal ratio, not every such curve was filed as active; inconclusive = small, poorly fitted or top-dose-only effect, or a change in a side signal; the % refers to the signal ratio;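 also: the direction sought is a rising ratio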
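Luminescence ratio of IκBα-fused green versus native red beetle luciferase in OCI-Ly3 cells, 4 h post-doxycycline with compound; red signal alone, scaled from basal (0%) to zero light (-100%), flagged nonspecific or cytotoxic effects.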
Each line names hits and unclear results; the compound was inactive in the other large screens. Compounds with a hit are over-represented: about 1.8% of the library has one in this group of screens. Unless noted, calls follow the shape of the dose curve; as a rule, active = well fitted curve in the direction sought with a large enough effect; inconclusive = small, poorly fitted or top-dose-only effect, or another doubt; inactive = no such curve, though single readings can be large; an effect the other way counts as inactive or inconclusive.

O=C(c1cc(-c2ccc(Cl)cc2Cl)on1)N1CCOCC1	p53ts 39C kill 10µM, p53ts 32C tox 3.2µM
OC(CNCc1ccco1)Cn1c2ccccc2c2ccccc21 (stereo not drawn)	p53ts 39C kill 12.6µM, p53ts 32C tox inconclusive, IkB sig inh inconclusive
COC(=O)COc1ccc2oc(-c3ccc(OC)cc3)cc(=O)c2c1	none
OC(CNCc1ccco1)COc1ccccc1 (stereo not drawn)	none
COc1ccc(-c2cc(=O)c3cc(OC)ccc3o2)cc1	p53ts 39C kill inconclusive, p53ts 32C tox inconclusive (no result: IkB sig inh)
c1c2c(cc3sc(N4CCCCC4)nc13)OCO2	p53ts 39C kill 10µM, p53ts 32C tox 6.3µM, IkB sig inh inconclusive
Nn1c(COc2ccccc2)nnc1SCc1cc(=O)[nH]c2ccccc12	none
COc1ccc(CCNC(=O)c2cc3c(=O)n(C)c4cc(Cl)ccc4c3s2)cc1OC	none
Cc1ccc(C(=O)Nc2ccc3c(c2)CCC3)o1	p53ts 39C kill inconclusive, p53ts 32C tox 13µM (no result: Peg3 imprint, IkB sig inh)
N[C@H](CS(=O)O)C(=O)O	none (no result: p53ts 39C kill, p53ts 32C tox, Peg3 imprint)
COc1ccc(NC(=O)c2cc3ccccn3n2)cc1	p53ts 39C kill 7.9µM, p53ts 32C tox 10µM, IkB sig inh inconclusive
COc1ccc2[nH]cc(CCNC(=O)Nc3cc(C)cc(C)c3)c2c1	p53ts 39C kill 13µM, Peg3 imprint inconclusive
COc1ccc(CCNC(=O)C(=O)Nc2ccc(C)cc2)cc1OC	none
Cc1ccc(C(=O)Cn2c3c(sc2=N)CCCC3)cc1	p53ts 39C kill 1.58µM, p53ts 32C tox 2µM
O=C(Nc1ccc(Cl)cc1)c1cc(S(=O)(=O)NC2CCCCCC2)ccc1F	p53ts 39C kill 12.6µM, IkB sig inh inconclusive
COCCNC(=O)c1ccc(Cc2nc3ccccc3[nH]2)cc1	none (no result: Peg3 imprint, IkB sig inh)
COc1cccc2c1cc1c(=O)n(CC(=O)N3CCN(c4ccccc4F)CC3)nc(C)n12	none
O=C(NCC1CCN(Cc2cccc(Cl)c2)CC1)Nc1cc(Cl)ccc1Cl	p53ts 39C kill 13µM, p53ts 32C tox inconclusive, IkB sig inh inconclusive
O=C(c1cc(-c2ccc(F)cc2)on1)N1CCCC1	p53ts 39C kill 10µM, p53ts 32C tox 16µM, IkB sig inh inconclusive
COc1cc(C(=O)Oc2c(Sc3ccc(C)cc3)c(C)nn2-c2ccccc2)cc(OC)c1OC	IkB sig inh inconclusive
Cc1cc2c(cc1S(=O)(=O)Nc1ccc(OC(F)(F)F)cc1)OCC(=O)N2	IkB sig inh inconclusive
COc1ccccc1CNc1ncnc2onc(-c3ccc(Cl)cc3)c12	IkB sig inh inconclusive
O=C(O)c1cccc(NC(=O)c2cccc(S(=O)(=O)N3CCCCC3)c2)c1	none
Cc1ccc(Cl)cc1-n1c(SCC(=O)NCc2ccccc2)nc2n[nH]c(C)c2c1=N	p53ts 39C kill inconclusive
O=C(Nc1nnc(SCC(=O)N2CCCc3ccccc32)s1)c1ccc2ccccc2c1	p53ts 39C kill 3.16µM (no result: p53ts 32C tox, Peg3 imprint, IkB sig inh)
COc1cccc(-n2c(=O)c3sc4ccccc4c3n(CC(=O)Nc3ccccc3C)c2=O)c1	none
Nc1nc(Nc2ccccc2)nc2ccccc12	p53ts 39C kill 2.51µM, p53ts 32C tox 3.98µM, IkB sig inh inconclusive
O=C1N=C(N2CCOCC2)S/C1=C1\C(=O)N(Cc2ccccc2)c2ccc(Br)cc21	none
CCN(CC)S(=O)(=O)c1cc(C(=O)Nc2ccccc2C(=O)O)ccc1OC	p53ts 39C kill inconclusive, p53ts 32C tox 12.6µM
Cc1sc2c(c1C)c(=O)n(-c1cccc(C(F)(F)F)c1)c(=O)n2Cc1ccccc1C#N	none
COc1ccc(N2CCN(c3nc4ccc(C)cc4n4nnnc34)CC2)cc1	none
c1ccc2c(c1)CCN(Cc1nnnn1Cc1ccc3c(c1)OCO3)C2	none
Oc1c(I)cc(I)c2cccnc12	p53ts 39C kill 7.94µM, p53ts 32C tox inconclusive (no result: IkB sig inh)
O=C(Nc1nnc(SCC(=O)N2CCCc3ccccc32)s1)c1ccccc1	p53ts 39C kill 8.91µM (no result: p53ts 32C tox, Peg3 imprint, IkB sig inh)
CCc1ccc(NC(=O)CSc2nc3n[nH]c(C)c3c(=N)n2-c2ccc(C)cc2)cc1	p53ts 39C kill 20µM, p53ts 32C tox inconclusive
CCOc1cccc(-c2nc3cc(C)ccc3o2)c1	p53ts 39C kill inconclusive, p53ts 32C tox 15.8µM
O=S(=O)(c1cccc(-c2nc3ccccc3s2)c1)N1CCCC1	none
COc1cccc2cc(-c3nnc(Nc4ccccc4C)s3)c(=O)oc12	p53ts 39C kill inconclusive, IkB sig inh inconclusive
COc1ccc(Cl)cc1NC(=O)Cn1c(=O)n(CCCC(=O)NCCc2ccc(OC)c(OC)c2)c(=O)c2ccccc21	p53ts 39C kill inconclusive, IkB sig inh inconclusive
COc1ccc(Cc2nnc(N/N=C/c3ccc(O)cc3)[nH]c2=O)cc1OC	p53ts 39C kill 2.8µM (no result: p53ts 32C tox, Peg3 imprint, IkB sig inh)
CCCOC(=O)c1c(NC(=O)C2c3ccccc3Oc3ccccc32)sc2c1CCC(C)C2 (stereo not drawn)	none
Cc1nc(-c2ccc(S(=O)(=O)NCc3ccc(OC(C)C)cc3)cc2)co1	none
CN(C)c1ccc(NC(=O)CCCc2ccccc2)cc1	none
COc1cccc(-c2cc(=O)c3ccc(OC)cc3o2)c1	none (no result: IkB sig inh)
Cc1ccc(CNC(=O)CN2C(=O)CCc3cc(S(=O)(=O)N4CCCCC4)ccc32)cc1	none
O=c1cc(-c2cccc(O)c2)oc2c(O)c(O)ccc12	p53ts 39C kill 25µM, p53ts 32C tox inconclusive
CN(C)c1ccc(/C=C/c2noc(-c3ccccc3O)n2)cc1	IkB sig inh inconclusive
CCCN(C(=O)c1cc2c(s1)-c1ccccc1SC2)c1ccccc1F	p53ts 39C kill 25µM, IkB sig inh inconclusive
CCC(Sc1nncn2c1cc1oc(C)cc12)C(=O)Nc1ccc(F)cc1 (stereo not drawn)	p53ts 39C kill 20µM, IkB sig inh inconclusive
Cc1c(C(=O)NCC2CCCO2)oc2ccc3c(c12)C(=O)CC(C)(C)O3 (stereo not drawn)	p53ts 39C kill inconclusive, p53ts 32C tox 13µM (no result: Peg3 imprint, IkB sig inh)
C/C(CCC(=O)OC[C@@H]1O[C@H](C#Cc2ccccc2)C=C[C@@H]1Oc1ccc(C)cc1)=N/OC[C@@H](C)[C@H](OCc1ccccc1)C(C)C	none (no result: Peg3 imprint, IkB sig inh)
C[C@@]1(O)C(O)[C@@H](CO)O[C@H]1n1cnc2c(NC3CCCC3)nc(Cl)nc21 (stereo partly drawn)	none (no result: IkB sig inh)
CCOc1ccccc1NC(=O)c1sc2nc(C)cc(C)c2c1N	none
Cc1ccc(NC(=O)CSc2[nH]c(=O)ncc2C)cc1	p53ts 39C kill 10µM, p53ts 32C tox 0.1µM
COc1cccc(-c2cc(=O)c3cc(O)ccc3o2)c1	p53ts 39C kill 13µM, p53ts 32C tox inconclusive
COc1ccc(-c2c3c(=O)n(C)c(=O)n(C)c3cn2C2CCCCC2)cc1	none
COc1ccc(C(=O)Oc2c(CN3CCOCC3)cc(Cl)c3cccnc23)cc1	p53ts 39C kill inconclusive
CSCCNC(=O)c1ccc(C(C)(C)C)cc1	p53ts 39C kill inconclusive, p53ts 32C tox 10µM
CCOc1ccc(NC(=O)CSc2oc(-c3ccc(C)cc3)nc2S(=O)(=O)c2ccc(C)cc2)cc1	p53ts 39C kill 0.794µM, p53ts 32C tox 12.6µM
COc1cccc(CNC(=O)c2cc3c(=O)n(C)c4ccccc4c3n2C)c1	p53ts 39C kill 10µM, IkB sig inh inconclusive
CCCCCCCC/C=C\CCCCCCCC(=O)NCCc1ccc(O)c(O)c1	p53ts 39C kill 13µM, p53ts 32C tox inconclusive
COc1ccc(NC(=O)Cn2c(=O)n(CC(=O)NCCc3ccccc3)c(=O)c3ccccc32)cc1	none
